For test [1], the system named is Zika virus NS2B-NS3 protease. Nature of the test: Primary screen GU AMC qHTS for Zika virus inhibitors (AID 1347154). Further: nearly all actives have a fitted effect of over 70% in size. Further: potency means the concentration at half of the fitted maximal effect. The gist of the method:
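Unlinked Zika NS2B hydrophilic domain/NS3 protease domain noncovalent complex (25 nM final) in 10 mM Tris-HCl pH 8.0, 0.01% Tween 20, with AMC peptide substrate. Fluorescence (ex 340, em 450 nm) change over 15 min, room temperature; percent inhibition fitted to 4-parameter Hill equation.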
(In general: In qHTS, concentration-response curves come from the screen itself.)

The test system of test [2] is Zika virus NS2B-NS3 protease (unlinked complex). In words: Primary screen GU Rhodamine qHTS for Zika virus inhibitors: Unlinked NS2B-NS3 protease assay (AID 1347159). Further: nearly all actives have a fitted effect of over 60% in size. A digest of the protocol: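 Compounds, tested up to 114 microM, were incubated for 15 minutes with 25 nM unlinked NS2B-NS3 protease at pH 8.0. Cleavage of 1.5 microM Rhodamine110 substrate was then followed by fluorescence for 15 minutes.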

Test [3] has as its system Zika virus NS2B-NS3 protease (linked construct). In words: Primary screen NINDS Rhodamine qHTS for Zika virus inhibitors (AID 1347160). Further: nearly all actives have a fitted effect of over 55% in size. The settings on record: outcome: dose series up to 57.1 µM unless noted. The gist of the method:
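Percent inhibition, normalized to uninhibited and enzyme-free controls, is fitted to a 4-parameter Hill equation. Fluorescence change comes from a 15-min cleavage of 1.5 microM bis-peptide Rhodamine110 substrate by 25 nM linked NS2B-NS3 at room temperature.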

Test [4] in a line: qHTS to identify inhibitors of the type 1 interferon - major histocompatibility complex class I in skeletal muscle: primary screen against the NCATS Pharmaceutical Collection (AID 1347407).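 Further: luminescence of HiBiT knocked into endogenous HLA-B as interferon-induced MHC class I level.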 A digest of the protocol:
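Compounds […] were added to CRISPR-engineered HLA-B-HiBiT C25cl48 human myoblasts with 4.0 ng/ml IFN-beta. After 24 hrs at 37 C, cells were lysed and HiBiT luminescence measured.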

A short description of test [5]: Confirmatory screen NINDS Rhodamine qHTS for Zika virus inhibitors (AID 1347161). Further: potency means the concentration at half of the fitted maximal effect; nearly all actives have a fitted effect of over 60% in size. The gist of the method:
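Purified linked NS2B-NS3 protease (NS2B hydrophilic domain joined to NS3 protease by flexible linker), 25 nM in 10 mM Tris-HCl pH 8.0, 0.01% Tween 20. Compounds titrated, 15 min preincubation at room temperature; 1.5 microM Rhodamine110 substrate, FITC fluorescence change over 15 min.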

Test [6] in a line: Tertiary RLuc qRT-PCR qHTS assay for Zika virus inhibitors (AID 1347169). Further: top concentration of the series differs between compounds; nearly all actives have a fitted effect of over 55% in size. A digest of the protocol:
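Orthogonal cell-based readout: luminescence measured 1-1.5 hrs after adding live-cell Renilla substrate to Vero cells that had been infected with ZIKV-RLuc (MOI 1-2) post-compound, incubated 48-72 hrs at 37 degrees C.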
On the technique in general: Quantitative PCR measures a nucleic acid by following its amplification.

Inconclusive results are not listed. A call without a number means that no potency is given here. Unmarked numbers belong to inactive results. Calls of active or inactive are those of the source. The call rests on the fitted dose curve; in most records, active means well fitted curve in the direction sought with a large enough effect; inconclusive means small, poorly fitted or top-dose-only effect, or another doubt; inactive means no such curve, though single readings can be large; an effect the other way counts as inactive or inconclusive.

As for `CC1c2ccccc2CN1NC(=O)c1ccc(Cl)c(S(N)(=O)=O)c1` (configuration not stated), the Potency entry in test [1], in test [2] and in test [4] was “inactive” in each case. The call in test [3] was inactive.
As for `NS(=O)(=O)c1ccc(N2CCCCS2(=O)=O)cc1`, the Potency entry in test [1] is “inactive”.
Same read-out and setting: to `Cc1ccc(C(=O)Oc2ccc(C(O)CNC(C)(C)C)cc2OC(=O)c2ccc(C)cc2)cc1` (configuration not stated) belongs “inactive”; to `CC(C)(C)c1ccc(O)c(O)c1`, “inactive”; to `COCCOCC(OC)OC`, “inactive”.
Turning to `CN(C)C(=O)CNC(=O)Cc1ccccc1`, the Potency entry in test [1], in test [2] and in test [4] was “inactive” in each case. Moreover, the call in test [3] was inactive.
As for `O=C(CCCCCCCCC#CI)Oc1ccccc1`, the Potency result in test [1], in test [2] and in test [4] was “inactive” in each case. Further, in test [3], the compound was called inactive.
On to `CC(=O)OCC(=O)Nc1cc(C#N)cc(NC(=O)COC(C)=O)c1Cl`, for which the Potency result in test [1], in test [2] and in test [4] was “inactive” in each case. Further, the call in test [3] was inactive.
On to `CC(=O)Nc1ccn(C2COC(COC(=O)c3ccccc3)O2)c(=O)n1` (configuration not stated), for which the Potency entry in test [1], in test [2] and in test [4] was “inactive” each time. The compound was classed as inactive in test [3].
For the compound `CN1C(=O)CC(C)(c2ccccc2)C1=O` (configuration not stated), in test [1], the Potency entry was “inactive”.
Regarding `CCOC(=O)c1ccc(NC(=O)CN2CCCCC2)cc1`, the Potency entry in test [1], in test [2] and in test [4] was “inactive” throughout. The compound was classed as inactive in test [3].
As to `O=[N+]([O-])c1nccn1CO[C@@H](CO)[C@H](O)CO`, the Potency entry in test [1] and in test [2] was “inactive” each time. In addition, in test [3], the call was inactive.
Consider `CC(C)(C)c1cc(C=O)cc(C(C)(C)C)c1O`, for which, in test [1], the Potency result was “inactive”.
With `CCCCNc1ccc(C(=O)OCCN(CC)CC)cc1`, the Potency result in test [1], in test [2] and in test [4] was “inactive” each time. Moreover, in test [3], the outcome was inactive.
For `CCN(CC)CCOc1ccc(/C(=C(\Cl)c2ccccc2)c2ccccc2)cc1`, the Potency result in test [1] and in test [2] was “inactive” each time. In addition, the outcome in test [3] was inactive.
Consider `O=C(O)CNC(=O)CNC(=O)CNC(=O)CSC(=O)c1ccccc1`, for which the Potency result in test [1], in test [2] and in test [4] was “inactive” in each case. Besides, the result in test [3] was inactive.
Consider `CC1CN(c2cc3c(cc2F)c(=O)c(C(=O)O)cn3-c2ccc(F)cc2F)CCN1` (configuration not stated), for which, in test [1], the activity change, negative = inhibition is -3.57% [at 4.99 µM]. The Potency result in test [2] was “inactive”.
As to `O=C(OCCN1CCOCC1)c1cccnc1Nc1cccc(C(F)(F)F)c1`, the Potency result in test [1] is “inactive”.
`O=C1CC[C@H](C(=O)N2CCCCC2)N1`: the Potency entry in test [1] and in test [2] was “inactive” each time. The compound was called inactive in test [3].
`O=C(O)[C@@H](O)[C@H](O)[C@H](O)[C@@H](O)C(=O)O`: the Potency result in test [1] was “inactive”.
For the compound `O=C(CCC1CCN(Cc2ccccc2)CC1)c1ccc2c(c1)NCCCC2`, the Potency result in test [1], in test [2] and in test [4] was “inactive” each time. Further, the compound was called inactive in test [3].
As to `CC(C)C(=O)Nc1cccc(C2CN3CCSC3=N2)c1` (configuration not stated), the Potency result in test [1] and in test [4] was “inactive” in each case.
For `O=C1OC2(c3ccccc31)c1cc(I)c(O)c(I)c1Oc1c2cc(I)c(O)c1I`, the Potency in test [1] is 16.1 µM (active); in test [5], 17.8 µM (active). Also, the activity change, negative = inhibition in test [6] is 6.31% [at 1.74 µM].
With `CSCC[C@H](NC(=O)[C@H](Cc1c[nH]c2ccccc12)NC(=O)CCNC(=O)OC(C)(C)C)C(=O)N[C@@H](CC(=O)O)C(=O)N[C@@H](Cc1ccccc1)C(N)=O`, the Potency entry in test [1] and in test [4] was “inactive” each time.

The values are drawn from PubChem BioAssay (NCATS).
